In the OligoGym collection one finds sensor-assay potency score (higher = more potent) data, which are given here for 24 sequences.
Further: reference of the scale not given here.

The first test has as its target ARL8B. The test can be described thus: pooled miR-30 sensor sort-seq; sequence = guide strand. The settings on record: shRNA.
Sequence TTTCGGGAAGCTTCTATCTTTT showed a sensor-assay potency score (higher = more potent) of -1.11.

Regarding TTTCTCTATCCTGAATAGCAGA, the sensor-assay potency score (higher = more potent) was -1.1.

TAATTCTAGGATTATAGCCAAG showed a sensor-assay potency score (higher = more potent) of -1.33.

For TAAACAATAGCATTGACTCCTC, the sensor-assay potency score (higher = more potent) is -0.391.

For the sequence TGTGATATCTATATTATCCTTT, the sensor-assay potency score (higher = more potent) was found to be 0.458.

With TTTATCTAGAAGATTATGTAGC, the sensor-assay potency score (higher = more potent) came out at 0.313.

TTACCTTTAGTTACCTTCCTCA showed a sensor-assay potency score (higher = more potent) of 0.244.

In turn, TTTCACGATCTGCAGCATCTAT displayed a sensor-assay potency score (higher = more potent) of -0.778.

For the sequence TATCTTCACTGAATTGACCTGA, the sensor-assay potency score (higher = more potent) stood at 0.755.

TTGAATAGCAGCAAATTTCTCT gave a sensor-assay potency score (higher = more potent) of 0.213.

Turning to TTTCCAAGCACTAGCACTGGAA, the sensor-assay potency score (higher = more potent) was -1.03.

As for TATCATGTAAACAATAGCATTG, the sensor-assay potency score (higher = more potent) was -1.05.

Another test has as its target ARPC1A. The test is described as above. The settings on record: shRNA.
As for AAATTTGCGACAATCTTGCTTG, the sensor-assay potency score (higher = more potent) was -0.036.

In the case of TTGAGTGATGCTATTCTGGTGC, the sensor-assay potency score (higher = more potent) stood at 0.522.

On to TTTAATGTGCTTGCTCACCCAC, for which the sensor-assay potency score (higher = more potent) was -0.282.

Sequence TATAGATGTGCACTTCGTGATT came in with a sensor-assay potency score (higher = more potent) of -0.958.

Sequence TAACAAACAGAAATGAGTCGTG yielded a sensor-assay potency score (higher = more potent) of 0.708.

The sequence TTTTGGAATATCTAACTTGGAG displayed a sensor-assay potency score (higher = more potent) of -0.944.

TCTGAGACAAATGACACACTTA came in with a sensor-assay potency score (higher = more potent) of 0.156.

The sequence TATTCAAACAAAACCACACGGC displayed a sensor-assay potency score (higher = more potent) of -0.11.

In the case of TGAAGTCACATGATCCTGCTGC, the sensor-assay potency score (higher = more potent) stood at 0.622.

ATTTGAAGTCACATGATCCTGC gave a sensor-assay potency score (higher = more potent) of 0.383.

TTTGGAATATCTAACTTGGAGA gave a sensor-assay potency score (higher = more potent) of -0.835.

Take TTGGCTTCCAAACACCATCTTT: the sensor-assay potency score (higher = more potent) is -0.586.
